# mHTT CaM bind – mutant huntingtin-calmodulin interaction inhibitors – biochemical, AlphaScreen, primary screen. AlphaScreen His-mHTT/GST-CaM binding, luminescence. AID 1671202, 2021. inhibition, % at 15 µM. hit rate 3.6% among 190,000;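 further: 0% = both proteins with DMSO and 100% = one protein alone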
# Pf apPOL block – Pf-apPOL inhibitors, biochemical, fluorescence; Recombinant Pf-apPOL, molecular beacon fluorescence, 1.5 h; hit rate 0.25% among 210,000; AID 1794808, 2022; inhibition, % at 10 µM; Plasmodium falciparum apicoplast DNA polymerase (apPOL)
# * = called active by the depositor; · = no result shown. Rows were chosen to be rich in hits. Some 3.5% of all compounds tested hit in one or more screens of this group. No stated cut-off is given here; in the data, active means inhibition above about 50%; inactive means the rest.
SMILES,mHTT CaM bind,Pf apPOL block
COc1ccc(S(=O)(=O)N=C2C(C)=CC(=O)C(S(=O)(=O)c3ccccc3)=C2C)cc1,30,-1
Cc1ccccc1CSCCC(=O)NC1CCCC(C)C1C (configuration not stated),-1,-7
CSc1ccc(C2Nc3ccccc3NC3=C2C(=O)CC(c2cccs2)C3)cc1 (configuration not stated),54*,-11
O=C(O)c1cccc(S(=O)(=O)N2CCCCCC2)c1,-15,-3
CC1CN(Cc2ccccc2F)CC(C)O1 (configuration not stated),-5,-6
O=C1Nc2ccc(Cl)cc2/C1=C/c1ccccc1,65*,0
CN1CCN(C(=O)C=Cc2ccc3c(c2)OCO3)C2(CCCC2)C1,5,-8
Cc1ccccc1C1CCCN1C(=O)c1cc(C2CC2)on1 (configuration not stated),-3,0
CCC(C(=O)NCc1ccco1)c1ccccc1 (configuration not stated),1,-8
O=C(c1csc(-c2ccncc2)n1)N1CCN(c2cccc(C(F)(F)F)c2)CC1,63*,2
CC1(C)CC(=O)C2=C(C1)N=C1c3ccccc3C(=O)C1C2c1ccc(Br)cc1 (configuration not stated),65*,-2
CN(C)C(=O)Nc1ccc(S(N)(=O)=O)cc1,-2,-4
O=C(Cc1ccc(F)cc1)N1CCCC(c2ccnc(Nc3ccccc3)n2)C1 (configuration not stated),96*,-5
O=C(NC1CCCCC1)c1ccc(-c2nccnc2N2CCCCC2)cc1,-6,-2
CCOc1ccc(/C=C2/SC(=O)NC2=O)cc1,-2,-4
Cc1ccc(N2NC(=O)/C(=C\c3cccs3)C2=O)cc1Cl,2,0
Cc1ccc(NC(=O)c2ccc(-c3nc4cccnc4n(C)c3=O)cc2)cc1Cl,1,0
CCc1cc2c(=O)c(-c3nc4ccccc4n3C)c(C(F)(F)F)oc2cc1O,97*,-1
CC(=O)c1c(C(C)=O)c(C)n(-c2cc(Br)ccc2O)c1C,24,-1
COc1ccccc1NC(=O)C1CC(=O)N(CCc2c[nH]c3ccc(Cl)cc23)C1 (configuration not stated),41,0
Brc1cccc(CN2CCC(N3CCCCCC3)CC2)c1,-2,70*
O=C(Cc1csc(Nc2ncccn2)n1)NCc1cccs1,-7,-2
CCc1cc(-c2onc(C)c2-c2ccc(OC)cc2)c(O)cc1OC,20,-3
O=[N+]([O-])c1cc(C=Nc2c(-c3ccco3)nc3ccccn23)ccc1Br,18,-1
COc1ccc(-n2nc3c(c2NC(=O)c2ccc(C(C)(C)C)cc2)CSC3)cc1,100*,3
SMILES,mHTT CaM bind,Pf apPOL block
Nc1ccc2c(c1)/C(=C/c1ccccc1)c1ccccc1-2,100*,-1
CC(=O)Nc1cccc(NC(=O)c2sc3nc(-c4ccccc4)cn3c2C)c1,12,-2
COc1ccc(C2CC(c3ccc(Br)cc3)=NN2C(=O)CCN2CCOCC2)cc1 (configuration not stated),66*,-8
COC(=O)c1ccc(NC(=O)Cc2csc(NC(=O)Nc3ccccc3OC)n2)cc1,25,5
CCC(C)NC(=O)c1ccc(-c2cccnc2)nc1 (configuration not stated),-2,-2
COc1ccc(CNC(=O)c2cc3n(n2)CCCN(Cc2ccc(Cl)cc2)C3=O)cc1,9,12
COc1ccc(-n2nc(C(=O)NCC(=O)NCc3ccccc3)c3ccccc3c2=O)cc1Cl,98*,-6
CCc1[nH]nc(-c2ccccc2)c1NC(=O)CC1CCCC1,98*,72*
CCOc1cc(C2C3=C(CCCC3=O)NC3=C2C(=O)CCC3)ccc1OCc1cccc(F)c1,75*,-30
Cc1cccc(C2=NN(c3ccccc3)[C@H](CO)[C@H]2c2ccc(F)cc2)c1,81*,-7
Cc1sc(N)nc1-c1ccc(Cl)cc1,-7,-20
N#Cc1c2c(c(NCCCN3CCOCC3)n3c1nc1ccccc13)CCC2,6,67*
O=C1NC(=Nc2cccc(C(=O)O)c2)S/C1=C\c1ccc(-c2ccc(C(=O)O)cc2)o1,26,5
CN(C)CCNC(=O)C1CCc2sc(C(=O)N(C)C)cc2C1 (configuration not stated),-3,-6

# Screens as filed in PubChem.
